High-throughput results (PubChem BioAssay)
RORgamma inh: ROR gamma (mouse) transcription inhibition | Potency, µM (doses to about 53.6 µM), without a hit: at the top dose activity change, negative = inhibition, hits mostly inhibitors | Drosophila S2 Gal4-RORgamma UAS-luciferase reporter, 20 h | hit rate 5.4% among 310,000 | P51450; also: potency is read from the fitted curve at half-maximal effect; nearly all actives have a fitted effect of over 60% in size
Target sequence (P51450 whole entry, looked up, the tested form may be a part): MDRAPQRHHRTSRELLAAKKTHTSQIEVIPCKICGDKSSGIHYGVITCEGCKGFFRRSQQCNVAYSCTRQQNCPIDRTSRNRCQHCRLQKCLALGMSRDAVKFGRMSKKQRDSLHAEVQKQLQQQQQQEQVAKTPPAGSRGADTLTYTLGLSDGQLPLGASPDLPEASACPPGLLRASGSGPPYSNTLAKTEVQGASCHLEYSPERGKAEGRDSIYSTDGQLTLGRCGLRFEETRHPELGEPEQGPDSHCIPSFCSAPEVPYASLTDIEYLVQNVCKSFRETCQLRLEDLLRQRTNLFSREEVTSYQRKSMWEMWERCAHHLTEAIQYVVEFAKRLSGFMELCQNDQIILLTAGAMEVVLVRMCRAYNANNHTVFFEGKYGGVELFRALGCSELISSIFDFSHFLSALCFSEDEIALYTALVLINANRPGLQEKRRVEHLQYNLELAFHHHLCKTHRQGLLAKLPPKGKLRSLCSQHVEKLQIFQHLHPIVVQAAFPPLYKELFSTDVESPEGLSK
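Compounds are pin-transferred onto Drosophila Schneider cells expressing a copper-inducible Gal4–ROR gamma transactivation domain fusion. After 1 hr, copper sulfate is added to 700 uM final; luciferase is read 20 hr later.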
IL-1B inflam inh: blocks inflammasome-driven IL-1 beta release. activity change, % at 57.5 µM. hit rate 4.7% among 360,000. THP-1 LPS/ATP IL-1B secretion, AlphaLISA, 16 h; stronger effect = lower value; in the data active = activity change below about -50%; inconclusive = mostly about -30% to -49%
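THP-1 cells pretreated 1 hr with compounds (up to 57.5 uM final), then stimulated with LPS (250 ng/mL final) plus ATP (1.25 mM final); secreted IL-1B measured by AlphaLISA after 16 hr, decreased signal indicating inhibition.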
LDHA block: LDHA (human) enzyme inhibition; hit rate 0.15% among 480,000; P00338; activity change, % (values are at about 110 or 230 µM); purified LDHA, NADH/diaphorase-resazurin fluorescence; stronger effect = lower value; in the data active = activity change below about -30%; inconclusive = mostly about -25% to -30%;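 also: plate controls were DMSO wells for no effect and wells without enzyme for full effect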
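Remaining NADH was detected by diaphorase (0.133 mg/mL) converting 37 µM resazurin to fluorescent resorufin, read at 0 and 20 minutes. The preceding 5-minute room-temperature reaction used 2 nM LDHA, 0.2 mM sodium pyruvate and 0.06 mM NADH at pH 7.4.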
TDP1 cell noCPT: qHTS for Inhibitors of human tyrosyl-DNA phosphodiesterase 1 (TDP1): qHTS in cells in absence of CPT. DT40 Tdp1-/- hTDP1 cells, no CPT, ATP luminescence, 48 h. Potency, µM (series often up to 46.2 µM), for inactives: at the top dose activity change, negative = growth inhibition, usual class: inhibitors. hit rate 15% among 420,000. AID 686978, 2013; also: potency is read from the fitted curve at half-maximal effect; nearly all actives have a fitted effect of over 55% in size
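A cellular qHTS used chicken DT40 cells lacking endogenous Tdp1 but carrying stably transfected human TDP1. Compounds were applied without camptothecin, and cell growth kinetics were judged by ATP-dependent luminescence after ≥48 hr.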
TDP1 cell CPT: growth inhibition of DT40 Tdp1-/-;hTDP1 cells with camptothecin (screen for TDP1 inhibitors); chicken DT40 Tdp1-/-;hTDP1 cells + 20 nM CPT, ATP luminescence, 48 h; Potency, µM (titrated, usually from 46.2 µM), inactives show at the highest dose activity change, negative = growth inhibition, usual class: inhibitors; hit rate 12% among 420,000; also: potency is read from the fitted curve at half-maximal effect; nearly all actives have a fitted effect of over 55% in size
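Cell growth measured by CellTiter-Glo luminescence after a minimum 48 h, 37 C compound exposure with 20 nM CPT in Tdp1-knockout DT40 cells stably expressing hTDP1, seeded 400/well; qHTS titration format.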
VP16 counter: counter-screen for ROR gamma inhibitors: Gal4-VP16 reporter | Drosophila S2 Gal4-VP16 UAS-luciferase, luminescence, 20 h | hit rate 3.5% among 310,000 | Potency, µM (doses to about 53.6 µM), for inactives: at the highest dose activity, negative = inhibition, usual class: inhibitors;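 also: Gal4-VP16 expression switched on by copper sulfate through the metallothionein promoter; potency is read from the fitted curve at half-maximal effect; nearly all actives have a fitted effect of over 50% in size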
Starred values were filed as active, the others as inactive. Most compounds without a hit are left out; they make up all but 18% or so of the library. Unless noted, calls follow the shape of the dose curve; as a rule, active = well fitted curve in the direction sought with a large enough effect; inconclusive = small, poorly fitted or top-dose-only effect, or another doubt; inactive = no such curve, though single readings can be large; an effect the other way counts as inactive or inconclusive. Unless noted, % is scaled to controls: 0 for no effect and ±100 for the full control effect.

`Cc1ccc(NC(=S)/N=C(\N)Nc2nc(C)c3ccccc3n2)cc1C` gave RORgamma inh 1µM*, IL-1B inflam inh 19.0, LDHA block -6.4, TDP1 cell noCPT inconclusive, TDP1 cell CPT inconclusive and VP16 counter 1µM*.
CCC(C(=O)Nc1ccc(N(C)C)cc1)n1nnc2ccccc2c1=O (stereo unspecified) was read as LDHA block 2.9.
For O=C(COc1ccc2oc3c(c2c1)CCCC3)Nc1ccc(Br)cc1 the results were LDHA block -5.6, TDP1 cell noCPT inconclusive and TDP1 cell CPT 14.6µM*.
`CN1C(=S)N(c2ccccc2)C(=O)/C1=C/c1ccco1` gave RORgamma inh -0.1%, IL-1B inflam inh 2.1, LDHA block 2.0, TDP1 cell noCPT inconclusive, TDP1 cell CPT inconclusive and VP16 counter -0.1%.
For O=C(NC(c1ccccc1)c1cccs1)c1ccccc1 (stereo unspecified) the results were LDHA block -0.9.
`CCCc1sc(C(=O)OCCOc2ccc(S(N)(=O)=O)cc2)cc1CC` gave LDHA block 5.9.
`CCOC(=O)N1CCC(NC(=O)c2cc3c(C)nc4ccccc4c3o2)CC1` gave RORgamma inh -1.1%, IL-1B inflam inh -0.7, LDHA block -4.9, TDP1 cell noCPT 20.6µM*, TDP1 cell CPT 9.2µM* and VP16 counter -4.6%.
For CCOC(=O)CNC(=O)Nc1cc(C(=O)NCc2ccc(C)cc2)ccc1N1CCCC1 the results were LDHA block -5.5.
Screening C=CCCC(=O)Nc1nc(C)c(-c2csc(Nc3ccc(Cl)cc3Cl)n2)s1 returned RORgamma inh 11.5%, IL-1B inflam inh -21.4, LDHA block -4.3, TDP1 cell noCPT 14.6µM*, TDP1 cell CPT inconclusive and VP16 counter 2.1%.
`CCOC(=O)c1c(C)oc2nc(C)nc(Nc3ccc(C)c(Cl)c3)c12` gave LDHA block -6.1, TDP1 cell noCPT -11.7% and TDP1 cell CPT -15.5%.
For O=C(c1cc([N+](=O)[O-])ccc1Cl)N1c2ccccc2Sc2ccccc21 the results were RORgamma inh 5.8%, IL-1B inflam inh inconclusive, LDHA block -9.5, TDP1 cell noCPT 14.6µM*, TDP1 cell CPT inconclusive and VP16 counter 5.6%.
CC1CN(C(=O)Cn2cnc3c2c(=O)n(C)c(=O)n3C)CCO1 (stereo unspecified) was read as LDHA block 6.4.
`O=C(CCC1N=C2c3ccccc3N=C(SCc3ccc(F)cc3)N2C1=O)NC1CCCCC1` (stereo unspecified) gave LDHA block -1.3, TDP1 cell noCPT 10.3µM* and TDP1 cell CPT 20.6µM*.
For COc1ccccc1NC(=O)c1nc(S(=O)(=O)Cc2ccccc2)ncc1Cl the results were RORgamma inh 7.08µM*, IL-1B inflam inh -102.3*, LDHA block -5.6, TDP1 cell noCPT 1.64µM*, TDP1 cell CPT 1.3µM* and VP16 counter 5.01µM*.
Screening O=C(Nc1ccccc1Cl)N1CCN(c2ccc3nnc(-c4ccc(F)cc4)n3n2)CC1 returned RORgamma inh 37.5%, IL-1B inflam inh -24.7, LDHA block -3.7, TDP1 cell noCPT 16.4µM*, TDP1 cell CPT 18.4µM* and VP16 counter -11.0%.
Screening COc1ccccc1CCC(=O)OCC(=O)Nc1ccc(S(N)(=O)=O)cc1 returned RORgamma inh 18.6%, IL-1B inflam inh 47.5, LDHA block -4.0, TDP1 cell noCPT -8.9%, TDP1 cell CPT 0.0% and VP16 counter 2.2%.
